Data: PubChem BioAssay AID1159580 (chemical genetic matrix, 2015)
Where “and” joins values, the source holds several entries; their conditions need not be identical. Identical values can stand only once. Among all 5,500 compounds or so, about 2,000 (36%) were called active. Not shown: some 18% with an inconclusive outcome. Rule as the data show it: active = normalized growth mostly below about 0.91 (no sharp cut-off); inconclusive = no clear call, values can overlap the other calls; inactive = mostly above about 0.92. The list shows a part of the results.

Assay: chemical genetic growth profiling, strain panel (AID 1159580);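 also: tested at 20 µM; growth read once vehicle control cultures reached saturation at 30 °C; 1 = growth at the plate median or of vehicle wells; lower values mean less growth of the strain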
Conditions: S. cerevisiae deletion strains, growth OD

Measured: normalized growth

COc1ccc2c3c1O[C@H]1C[C@@H](O)C=C[C@@]31CCN(C)C2
inactive: locus YAL013W, strain DEP1, stronger effect = lower value 1.01 | locus YAL021C, strain ccr4, stronger effect = lower value 1.02 | locus YAL026C, strain drs2, stronger effect = lower value 0.993 | locus YAL030W, strain snc1, stronger effect = lower value 0.984 | locus YBL061C, strain skt5, stronger effect = lower value 0.994 | locus YBR009C, strain hhf1, stronger effect = lower value 1.01 | locus YBR021W, strain FUR4, stronger effect = lower value 0.999 | locus YBR023C, strain chs3, stronger effect = lower value 0.992 | locus YBR171W, strain sec66, stronger effect = lower value 1.01 | locus YBR229C, strain ROT2, stronger effect = lower value 1 | locus YBR231C, strain swc5, stronger effect = lower value 0.984 | locus YBR279W, strain paf1, stronger effect = lower value 0.992 | locus YCL011C, strain gbp2, stronger effect = lower value 0.998 | locus YCL016C, strain dcc1, stronger effect = lower value 0.999 | locus YCL029C, strain bik1, stronger effect = lower value 1.02 | locus YCL061C, strain MRC1, stronger effect = lower value 1.02 | locus YCL069W, strain vba3, stronger effect = lower value 1 | locus YCR088W, strain abp1, stronger effect = lower value 1 | locus YDL005C, strain med2, stronger effect = lower value 0.995 | locus YDL035C, strain GPR1, stronger effect = lower value 1.01 | locus YDL040C, strain nat1, stronger effect = lower value 1 | locus YDL074C, strain BRE1, stronger effect = lower value 1 | locus YDL101C, strain DUN1, stronger effect = lower value 0.996 | locus YDL134C, strain PPH21, stronger effect = lower value 1.01 | locus YDL185W, strain tfp1, stronger effect = lower value 1.02 | locus YDL192W, strain arf1, stronger effect = lower value 1.01 | locus YDR001C, strain nth1, stronger effect = lower value 0.998 | locus YDR069C, strain doa4, stronger effect = lower value 0.997 | locus YDR101C, strain arx1, stronger effect = lower value 1.01 | locus YDR137W, strain rgp1, stronger effect = lower value 1.03 | locus YDR150W, strain NUM1, stronger effect = lower value 1.01 | locus YDR159W, strain sac3, stronger effect = lower value 0.935 | locus YDR162C, strain NBP2, stronger effect = lower value 0.97 | locus YDR195W, strain ref2 0.946 | locus YDR297W, strain sur2, stronger effect = lower value 1.01 | locus YDR318W, strain mcm21, stronger effect = lower value 1.05 | locus YDR334W, strain swr1, stronger effect = lower value 0.994 | locus YDR335W, strain msn5, stronger effect = lower value 1.02 | locus YDR388W, stronger effect = lower value 1.01 | locus YDR392W, strain spt3, stronger effect = lower value 1.05 | locus YDR502C, strain sam2, stronger effect = lower value 1.01 | locus YEL003W, strain gim4, stronger effect = lower value 0.985 | locus YEL037C, strain rad23, stronger effect = lower value 1 | locus YEL061C, strain CIN8 (second series), stronger effect = lower value 1.01 | locus YEL061C, strain CIN8, stronger effect = lower value 1.01 | locus YER015W, strain faa2, stronger effect = lower value 0.993 | locus YER016W, strain bim1, stronger effect = lower value 1.01 | locus YER110C, stronger effect = lower value 1.02 | locus YER111C, strain swi4, stronger effect = lower value 0.997 | locus YER155C, strain BEM2 (second series), stronger effect = lower value 1.01 | locus YER155C, strain BEM2, stronger effect = lower value 0.998 | locus YER167W, strain BCK2, stronger effect = lower value 1.03 | locus YFR010W, strain ubp6, stronger effect = lower value 0.986 | locus YGL078C, strain dbp3, stronger effect = lower value 0.992 | locus YGL086W, strain mad1, stronger effect = lower value 1.04 | locus YGL167C, strain pmr1, stronger effect = lower value 0.997 | locus YGL173C, strain kem1, stronger effect = lower value 0.997 | locus YGL227W, strain vid30, stronger effect = lower value 0.997 | locus YGL240W, strain doc1, stronger effect = lower value 0.999 | locus YGL248W, strain PDE1, stronger effect = lower value 1.01 | locus YGL253W, strain hxk2, stronger effect = lower value 1.01 | locus YGR078C, strain PAC10, stronger effect = lower value 0.981 | locus YGR135W, strain pre9, stronger effect = lower value 1 | locus YGR229C, strain SMI1, stronger effect = lower value 0.981 | locus YGR252W, strain gcn5, stronger effect = lower value 1.08 | locus YHR013C, strain ard1, stronger effect = lower value 1.01 | locus YHR027C, strain rpn1, stronger effect = lower value 1 | locus YHR030C, strain SLT2, stronger effect = lower value 1.01 and 0.985 | locus YHR079C, strain IRE1 (second series), stronger effect = lower value 1.02 | locus YHR079C, strain IRE1, stronger effect = lower value 0.989 | locus YHR094C, strain hxt1, stronger effect = lower value 1.01 | locus YHR129C, strain ARP1, stronger effect = lower value 1.01 | locus YHR142W, strain chs7, stronger effect = lower value 0.982 | locus YHR200W, strain rpn10, stronger effect = lower value 1.02 | locus YIL066C, strain RNR3, stronger effect = lower value 1.01 | locus YIL073C, strain SPO22, stronger effect = lower value 1.04 | locus YIL125W, strain kgd1, stronger effect = lower value 1.01 | locus YIR030C, strain dcg1, stronger effect = lower value 1.02 | locus YJL092W, strain hpr5, stronger effect = lower value 1 | locus YJL095W, strain BCK1 (second series), stronger effect = lower value 1.01 | locus YJL095W, strain BCK1, stronger effect = lower value 1.01 and 0.995 | locus YJL115W, strain asf1, stronger effect = lower value 1.01 | locus YJL129C, strain trk1, stronger effect = lower value 0.983 | locus YJL134W, strain LCB3, stronger effect = lower value 1.01 | locus YJL154C, strain vps35, stronger effect = lower value 1.01 | locus YJL164C, strain tpk1, stronger effect = lower value 1 | locus YJL166W, strain qcr8, stronger effect = lower value 1.01 | locus YJL168C, strain set2, stronger effect = lower value 1.01 | locus YJL187C, strain SWE1 (second series), stronger effect = lower value 1 | locus YJR043C, strain POL32, stronger effect = lower value 1.03 | locus YJR066W, strain TOR1, stronger effect = lower value 0.935
